# Measured values taken from PubChem BioAssay (NCI).
# Compounds without any hit were thinned out: in the full panel of roughly 79,000, 15% have a hit. Unmarked numbers belong to inactive results. Activity calls are given as the source filed them. Cut-off read from the data, not from the text of the source: active = growth inhibition above about 70%; inactive = the rest.
# How the values were obtained:
# [1] = NCI Yeast Anticancer Drug Screen. Data for the rad52 strain (AID 147);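 note: 0% = growth of vehicle-treated control cultures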; conditions: S. cerevisiae rad52 mutant growth inhibition, stronger effect = higher value
# Method in brief: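 Growth of repair-deficient yeast cells was compared between compound-treated and vehicle-treated cultures to give percent inhibition.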
# [2] = NCI Yeast Anticancer Drug Screen. Data for the wt1 strain (AID 149);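 note: 0% = growth of vehicle-treated wt1 cultures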; conditions: S. cerevisiae wt1 strain (SPY 50644) growth inhibition, stronger effect = higher value
# Method in brief: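 Compounds are added to wt1 yeast cultures. Growth is then measured. Inhibition is expressed relative to vehicle-treated controls.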
# [3] = NCI Yeast Anticancer Drug Screen. Data for the rad50EPP+ strain (AID 151);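 note: 0% = growth of vehicle-treated control cultures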; conditions: S. cerevisiae rad50 mutant strain, stronger effect = higher value
# Method in brief: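 Measured: growth inhibition of rad50EPP+ yeast. Reference: vehicle-treated controls. Screen uses strains with defined genetic alterations in DNA damage repair or cell cycle control.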
# [4] = NCI Yeast Anticancer Drug Screen. Data for the mgt1 strain (AID 153); conditions: S. cerevisiae mgt1 mutant growth inhibition, stronger effect = higher value
# Method in brief: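 Compounds were applied to mgt1 mutant yeast, and growth was then compared against vehicle-treated control cultures to give percent inhibition.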
# [5] = NCI Yeast Anticancer Drug Screen. Data for the rad50 strain (AID 155);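 note: 0% = growth of vehicle-only cultures of the same strain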; conditions: S. cerevisiae rad50 strain growth inhibition, stronger effect = higher value
# Method in brief: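 Inhibition values express reduced yeast growth in compound-treated cultures relative to vehicle-treated controls.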
# [6] = NCI Yeast Anticancer Drug Screen. Data for the mec2-1 strain (AID 157); conditions: S. cerevisiae mec2-1 strain, stronger effect = higher value
# Method in brief: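 Compounds were applied to mec2-1 yeast cells. Their growth was then compared with that of vehicle-treated cultures to give growth inhibition.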
# [7] = NCI Yeast Anticancer Drug Screen. Data for the rad14 strain (AID 159);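 note: 0% = growth of vehicle-treated control cultures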; conditions: S. cerevisiae rad14 strain growth inhibition, stronger effect = higher value
# Method in brief: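 A mutant yeast strain defective in DNA damage repair is treated with compound; inhibition of its growth is scored against untreated, vehicle-exposed cultures.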
# [8] = NCI Yeast Anticancer Drug Screen. Data for the sgs1 mgt1 strain (AID 161);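 note: 0% = growth of cultures given vehicle only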; conditions: S. cerevisiae sgs1 mgt1 strain, stronger effect = higher value
# Method in brief: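 Growth of a repair-deficient yeast mutant was monitored after compound treatment and expressed as inhibition relative to vehicle-treated cultures.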
# [9] = NCI Yeast Anticancer Drug Screen. Data for the CLN2oe strain (AID 163);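 note: 0% = growth of vehicle-only control cultures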; conditions: S. cerevisiae CLN2oe strain, stronger effect = higher value
# Method in brief: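 Cells of an engineered yeast line with disturbed cell-cycle regulation are treated with compound. Inhibition of growth is then calculated relative to the vehicle-treated reference.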
# [10] = NCI Yeast Anticancer Drug Screen. Data for the cln2 rad14 strain (AID 165);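 note: 0% = growth equal to vehicle treated cultures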; conditions: S. cerevisiae cln2 rad14 strain, stronger effect = higher value
# Method in brief: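 Strain: cln2 rad14 yeast, altered in cell cycle control and DNA damage repair. Read-out: growth inhibition vs vehicle.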
# [11] = NCI Yeast Anticancer Drug Screen. Data for the bub3 strain (AID 167); conditions: S. cerevisiae bub3 mutant strain, stronger effect = higher value
# Method in brief: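 Steps: expose the mutant yeast strain to compound; grow alongside vehicle-treated cultures; measure growth; express inhibition against the vehicle cultures.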
# [12] = NCI Yeast Anticancer Drug Screen. Data for the wt2 strain (AID 169);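 note: 0% = growth of vehicle-treated yeast cultures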; conditions: S. cerevisiae wt2 strain growth inhibition, stronger effect = higher value
# Method in brief: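 Growth of compound-treated yeast is measured and expressed as inhibition relative to vehicle-only controls.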
# [13] = NCI Yeast Anticancer Drug Screen. Data for the mlh1 strain (AID 171);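 note: 0% = growth of vehicle-treated control cultures of the same strain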; conditions: S. cerevisiae mlh1 strain growth inhibition, stronger effect = higher value
# Method in brief: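 Test agents were incubated with yeast bearing a defined DNA damage repair or cell cycle control alteration; values are growth inhibition normalised to vehicle-treated cultures.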
# [14] = NCI Yeast Anticancer Drug Screen. Data for the sgs1 strain (AID 173);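 note: 0% = growth of vehicle-only control cultures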; conditions: S. cerevisiae sgs1 mutant, stronger effect = higher value
# Method in brief: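 Strain with an altered DNA repair or cell cycle pathway exposed to compound. Growth then measured. Value = inhibition versus vehicle control.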
# [15] = NCI Yeast Anticancer Drug Screen. Data for the mlh1 rad18 strain (AID 175); conditions: S. cerevisiae mlh1 rad18 strain growth inhibition, stronger effect = higher value
# Method in brief: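 A repair-deficient yeast strain is exposed to test compound, and growth is scored relative to vehicle-treated controls.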
# [16] = NCI Yeast Anticancer Drug Screen. Data for the rad18 strain (AID 177); conditions: S. cerevisiae rad18 mutant growth inhibition, stronger effect = higher value
# Method in brief: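 DNA-repair-defective yeast; compound treatment; growth inhibition scored against vehicle.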
# [17] = at 5.0 µM (retest, dose inferred, filed as 0.5)
# [18] = at 50.0 µM (retest, dose inferred, filed as 5.0)
smiles,measurement,setting,value
O=C1C(=O)N(c2ccccc2)[C@@]2(c3ccccc3)C(=Nc3ccccc3)OC(c3ccccc3)=C12,growth inhibition,[1]; at 1.2 µM,0%
same,growth inhibition,[1]; at 3.7 µM,0%
same,growth inhibition,[1]; at 11.0 µM,3%
same,growth inhibition,[1]; at 33.0 µM,4%
same,growth inhibition,[1]; at 100.0 µM,40%
same,growth inhibition,[2]; at 1.2 µM,-2%
same,growth inhibition,[2]; at 3.7 µM,-1%
same,growth inhibition,[2]; at 11.0 µM,-1%
same,growth inhibition,[2]; at 33.0 µM,2%
same,growth inhibition,[2]; at 100.0 µM,31%
same,growth inhibition,[3]; at 1.2 µM,-3%
same,growth inhibition,[3]; at 3.7 µM,-1%
same,growth inhibition,[3]; at 11.0 µM,2%
same,growth inhibition,[3]; at 33.0 µM,31%
same,growth inhibition,[3]; at 100.0 µM,84% (active)
same,growth inhibition,[4]; at 1.2 µM,-3%
same,growth inhibition,[4]; at 3.7 µM,-1%
same,growth inhibition,[4]; at 11.0 µM,80% (active)
same,growth inhibition,[4]; at 33.0 µM,94% (active)
same,growth inhibition,[4]; at 100.0 µM,97% (active)
same,growth inhibition,[5]; at 1.2 µM,-1%
same,growth inhibition,[5]; at 3.7 µM,-2%
same,growth inhibition,[5]; [17],0%
same,growth inhibition,[5]; at 11.0 µM,0%
same,growth inhibition,[5]; at 33.0 µM,3%
same,growth inhibition,[5]; [18],4%
same,growth inhibition,[5]; at 50.0 µM,21.6%
same,growth inhibition,[5]; at 100.0 µM,36%
same,growth inhibition,[6]; at 1.2 µM,-2%
same,growth inhibition,[6]; at 3.7 µM,-1%
same,growth inhibition,[6]; [17],-30%
same,growth inhibition,[6]; at 11.0 µM,0%
same,growth inhibition,[6]; at 33.0 µM,6%
same,growth inhibition,[6]; [18],45%
same,growth inhibition,[6]; at 50.0 µM,10.5%
same,growth inhibition,[6]; at 100.0 µM,41%
same,growth inhibition,[7]; at 1.2 µM,-1%
same,growth inhibition,[7]; at 3.7 µM,1%
same,growth inhibition,[7]; at 11.0 µM,3%
same,growth inhibition,[7]; at 33.0 µM,8%
same,growth inhibition,[7]; at 100.0 µM,57%
same,growth inhibition,[8]; [17],49%
same,growth inhibition,[8]; [18],96% (active)
same,growth inhibition,[8]; at 50.0 µM,52%
same,growth inhibition,[9]; at 1.2 µM,2%
same,growth inhibition,[9]; at 3.7 µM,0%
same,growth inhibition,[9]; at 11.0 µM,1%
same,growth inhibition,[9]; at 33.0 µM,9%
same,growth inhibition,[9]; at 100.0 µM,47%
same,growth inhibition,[10]; [17],-1%
same,growth inhibition,[10]; [18],21%
same,growth inhibition,[10]; at 50.0 µM,32.9%
same,growth inhibition,[11]; at 1.2 µM,-1%
same,growth inhibition,[11]; at 3.7 µM,-6%
same,growth inhibition,[11]; [17],-5%
same,growth inhibition,[11]; at 11.0 µM,-5%
same,growth inhibition,[11]; at 33.0 µM,-5%
same,growth inhibition,[11]; [18],9%
same,growth inhibition,[11]; at 50.0 µM,4.75%
same,growth inhibition,[11]; at 100.0 µM,20%
same,growth inhibition,[12]; at 1.2 µM,-3%
same,growth inhibition,[12]; at 3.7 µM,-5%
same,growth inhibition,[12]; at 11.0 µM,72% (active)
same,growth inhibition,[12]; at 33.0 µM,93% (active)
same,growth inhibition,[12]; at 100.0 µM,96% (active)
same,growth inhibition,[13]; at 1.2 µM,-3%
same,growth inhibition,[13]; at 3.7 µM,-4%
same,growth inhibition,[13]; at 11.0 µM,62%
same,growth inhibition,[13]; at 33.0 µM,93% (active)
same,growth inhibition,[13]; at 100.0 µM,95% (active)
same,growth inhibition,[14]; at 1.2 µM,-3%
same,growth inhibition,[14]; at 3.7 µM,2%
same,growth inhibition,[14]; at 11.0 µM,74% (active)
same,growth inhibition,[14]; at 33.0 µM,93% (active)
same,growth inhibition,[14]; at 100.0 µM,96% (active)
same,growth inhibition,[15]; [17],1%
same,growth inhibition,[15]; [18],-8%
same,growth inhibition,[15]; at 50.0 µM,40.1%
same,growth inhibition,[16]; at 1.2 µM,-3%
same,growth inhibition,[16]; at 3.7 µM,0%
same,growth inhibition,[16]; at 11.0 µM,2%
same,growth inhibition,[16]; at 33.0 µM,4%
same,growth inhibition,[16]; at 100.0 µM,30%
